± gives the standard deviation.
system: OVCAR-3-derived ovarian cancer stem-like cells (spheroids); assay: cell growth relative to untreated control; higher = more growth (less inhibition); conditions: 2.29 µM; 96 h
How it was run: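 Stem-like cells derived from OVCAR-3 spheroids were dissociated with trypsin and seeded at 50,000 cells/mL in stem cell medium in ultra-low attachment 96-well plates, then preincubated for 24 h. Each compound was added at 2.29 uM to 4 replicate wells and left for 96 h at 37°C, 5% CO2. Viability came from TOX8 resazurin fluorescence (ex 560/em 590 nm) read after 4 h. Percent growth was expressed relative to untreated wells, after blank subtraction and removal of outliers by the Grubbs test.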

Compound	cell growth [%]
CCCCCCCCCCNCCSSCc1ccc(Cl)cc1	126 ± 23
CC1(c2cccc3ccccc23)OC(=O)c2ccccc21 (centres undefined)	116 ± 29
CC1CCCC(C(=O)/C(=C/c2cccc(Cl)c2)C(=O)C(=O)O)C1 (centres undefined)	93.9 ± 27
Cc1nc2c(nc1C)C(=O)c1ccccc1C2=O	54.6 ± 6.1
COC(=O)C[S+]([O-])c1ccccc1 (centres undefined)	84.6 ± 18
COc1cc2c(cc1Oc1ccc(OC)c3c1CC1c4c(cc(OC)c(OC)c4-3)CCN1C)CC1c3c(cc(OC)c(OC)c3-2)CCN1C (centres undefined)	101 ± 11
Oc1ccc(-c2nc3ccccc3s2)cc1	94.8 ± 14
C=CC(=O)N1C/C(=C\c2ccccc2)C(=O)/C(=C/c2ccccc2)C1	43.2 ± 6.1
CCN(CC)CC(C)(C)C(=O)/C=C/c1ccc(C)cc1	80.7 ± 22
COc1ccc(/C=C/c2cc(O)cc(O[C@@H]3O[C@H](CO)[C@@H](O)[C@H](O)[C@H]3O)c2)cc1O	106 ± 26
COc1ccc(S(=O)(=O)N/N=C/C(=O)O)cc1	117 ± 15
Nc1ccccc1N	88.4 ± 25
O=S1(=O)CCN(c2ccccc2CC(c2c[nH]c3ccccc23)c2c[nH]c3ccccc23)CC1	104 ± 24
COc1cc2c(c(OC)c1OC)-c1c(cc3c(c1OC)OCO3)CC(C)C(C)(O)C2OC(=O)c1ccccc1 (centres undefined)	130 ± 29
CCCCCCCC/C=C\CCCCCCCC(=O)O	124 ± 36
CCCC[S+]([O-])CC(CO)NC(=O)/C=C\c1c(C)[nH]c(=O)[nH]c1=O (centres undefined)	105 ± 28
COc1ccc2c(NCCCCCCNc3c4ccccc4nc4cc(OC)ccc34)c3ccccc3nc2c1	13.9 ± 5.5
CCCc1c(Cl)nc(Cl)nc1Cl	96.4 ± 19
CCCCCC(CN1CCOCC1)C(=O)/C=C/c1ccccc1 (centres undefined)	93 ± 29
CC(C)=CCC(OC(=O)C=C(C)C)C1=CC(=O)c2c(O)ccc(O)c2C1=O (centres undefined)	35 ± 16

Compound	cell growth [%]
Cn1ncc2cc3c(Nc4ccc(Cl)cc4)cccc3nc21	8 ± 4.9
Nc1ncnc2c1nnn2[C@@H]1O[C@H](CO)[C@@H](O)[C@H]1O	23.1 ± 4.4
CCN(CC)CCCNc1ncc(C)c2[nH]c3ccncc3c12	82.7 ± 8.6
CN(C)[C@@H]1C(=O)C(C(N)=O)=C(O)[C@@]2(O)C(=O)C3=C(O)c4c(O)cccc4C[C@H]3C[C@@H]12	57.8 ± 20
C[C@@H]1CC[C@H]2C(C)(C)[C@H]3C[C@@]12CC[C@@]3(C)O	48.3 ± 7
CC1=C(C(=O)NCc2ccccc2)C(c2ccccc2O)C(C(=O)NCc2ccccc2)=C(C)N1	76.9 ± 12
O=C1Nc2c(Cl)cc(Cl)cc2C1=O	22.4 ± 13
CC(C)(C)[Si](C)(C)OCC1CCC(n2cnc3c(N)ncnc32)O1 (centres undefined)	111 ± 23
O=c1cccccc1O	92.1 ± 38
OCc1ccc(-c2ccc(-c3ccc(CO)s3)o2)s1	92.2 ± 21
Cc1ccc(/C=C2\CNC/C(=C\c3ccc(C)cc3)C2=O)cc1	44.5 ± 10
O=c1[nH]c(=O)n(C2OC(CO)C(O)C2O)cc1F (centres undefined)	19.2 ± 4.6
NC(=O)c1c([N+](=O)[O-])cc(C(F)(F)F)cc1[N+](=O)[O-]	63.9 ± 13
CC(=O)[O][Hg].c1ccc2c(c1)ccc1ccccc12	132 ± 32
CC1C(Oc2c(-c3ccc(O)c(O)c3)oc3c(O)cc(O)cc3c2=O)OC(O)C(O)C1O (centres undefined)	77.6 ± 18
Cc1ccc(S(=O)(=O)SC/C=C/CSS(=O)(=O)c2ccc(C)cc2)cc1	113 ± 25
[N-]=[N+]=NC1=NNC2(C(=O)N1)c1ccccc1-c1ccccc12	99.3 ± 38
Cc1c2ccc3ccccc3c2c[n+]2ccccc12	88.9 ± 14
CCc1cccc(C(C)C)c1NC(=O)/C(=N\NC(N)=O)C(C(=O)OC)c1cnc2ccccc2n1 (centres undefined)	71.4 ± 14

From the supplement of paper PMC3484114
